Source: the supplement of paper PMC8866396
± gives the standard deviation of the averaged measurements.

Legend:
IL-6-GFP PC-9GR = test: cell viability (CCK-8 OD) relative to DMSO control (fraction of control); higher = more viable cells; details: compound concentration: 10 uM; treatment time: 48 h
Method in brief: (§1)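 PC-9 and PC-9GR lung cancer cells expressing lentiviral IL-6-GFP were plated at 3000 cells/well in 96-well plates and treated for 48 h with each library compound at a final 10 μM. Viability was determined by CCK-8 absorbance as a ratio of each well's optical density to the vehicle control well.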

IL-6-GFP PC-9 = test: as above; details: compound concentration: 10 uM; treatment time: 48 h
Method in brief: as §1

SMILES | cell viability (IL-6-GFP PC-9GR) | cell viability (IL-6-GFP PC-9)
CC(C)CC(NC(=O)C(Cc1ccccc1)NC(=O)c1cnccn1)B(O)O (configuration not stated) [Bortezomib (PS-341)] | 0.105 ± 0.11 | 0.14 ± 0.057
CC1CNc2c(cccc2S(=O)(=O)NC(CCCNC(=N)N)C(=O)N2CCC(C)CC2C(=O)O)C1.O (configuration not stated) [Argatroban Monohydrate] | 1.49 ± 0.35 | 1.12 ± 0.23
C[Se]CC[C@H](N)C(=O)O [L-SelenoMethionine] | 1.19 ± 0.22 | 1.28 ± 0.098
C#Cc1cccc(Nc2ncnc3cc(OCCOC)c(OCCOC)cc23)c1 [Erlotinib] | 0.81 ± 0.028 | 0.616 ± 0.035
Cc1cnc(Nc2ccc(OCCN3CCCC3)cc2)nc1Nc1cccc(S(=O)(=O)NC(C)(C)C)c1 | 0.186 ± 0.081 | 0.3 ± 0.12
O=C(CCCCCCC(=O)Nc1ccccc1)NO [Vorinostat (SAHA, MK0683)] | 0.449 ± 0.048 | 0.418 ± 0.095
Nc1ccccc1NC(=O)c1ccc(CNC(=O)OCc2cccnc2)cc1 [Entinostat (MS-275)] | 0.59 ± 0.036 | 0.465 ± 0.028
CCOC(=O)C(CCc1ccccc1)NC1CSC(c2cccs2)CN(CC(=O)O)C1=O (configuration not stated) [Temocapril] | 0.726 ± 0.078 | 1.14 ± 0.099
Nc1nc(F)nc2c1ncn2C1OC(COP(=O)(O)O)C(O)C1O (configuration not stated) [Fludarabine Phosphate] | 0.174 ± 0.083 | 0.206 ± 0.052
COC1CC2CCC(C)C(O)(O2)C(=O)C(=O)N2CCCCC2C(=O)OC(C(C)CC2CCC(OP(C)(C)=O)C(OC)C2)CC(=O)C(C)/C=C(\C)C(O)C(OC)C(=O)C(C)CC(C)/C=C/C=C/C=C/1C (configuration not stated) [Ridaforolimus (Deforolimus, MK-8669)] | 1.15 ± 0.22 | 0.571 ± 0.42
CCC(=O)NS(=O)(=O)c1ccc(-c2c(-c3ccccc3)noc2C)cc1 [Parecoxib] | 1.06 ± 0.1 | 1.26 ± 0.014
